Assay results taken from PubChem BioAssay (NCI).
The panel holds about 83,000 compounds, 20% with a hit somewhere; the sample as a whole holds those more often.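 Each cell line was grown in a 96-well plate and treated with one concentration of compound for 48 hours. Values below 10 were considered active.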 Values without a mark were called inactive. Activity calls are given as the source filed them.

How the values were obtained:
Experiment in all cases: NCI-60 one-dose screen, 48 h (100 = growth as untreated, 0 = no growth, -100 = all killed)
Details in all cases: 10 µM unless noted
[1] = tested on: SK-MEL-2 melanoma
[2] = tested on: EKVX NSCLC
[3] = tested on: SN12C renal
[4] = tested on: UO-31 renal
[5] = tested on: TK-10 renal
[6] = tested on: ACHN renal
[7] = tested on: CAKI-1 renal
[8] = tested on: A498 renal
[9] = tested on: CCRF-CEM leukemia
[10] = tested on: MOLT-4 leukemia

Row | SMILES | growth [1] | growth [2] | growth [3] | growth [4] | growth [5] | growth [6] | growth [7] | growth [8] | growth [9] | growth [10]
1 | C=CCn1cc(-c2nc3ccccc3s2)c2cc(-c3ccc4c5c(cccc35)C(=O)N(N)C4=O)ccc21 | 102% | 82.1% | 92.1% | 61.3% | 152% | 92% | 75.1% | 106% | 104% | 96.5%
2 | Cn1cc(-c2csc(-c3c[nH]c4ccc(Br)cc34)n2)c2cnccc21 | -65.7% (active) | -78.3% (active) | -87.2% (active) | -96.3% (active) | -83.9% (active) | -98.6% (active) | -97% (active) | -97.3% (active) | -39% (active) | -58.3% (active)
3 | CCS/C(Nc1ccccc1)=C(\C#N)C(=O)N/N=C/c1ccc(Cl)cc1Cl | 28.3% | 47.4% | 34.5% | 41.9% | 56.7% | 38.2% | 31.5% | -2.1% (active) | 9.86% (active) | 18.3%
4 | O=C(CCC(=O)N/N=C/c1ccccc1O)N/N=C/c1ccccc1O | 69.7% | 41.1% | 70.2% | 17.4% | 44% | 18.7% | 27.7% | 80% | 25% | 18.1%
5 | OCc1cccc(-c2ccc3ncc(-c4nc(NC5CC5)ncc4F)n3c2)c1 | -55.4% (active) | 2.69% (active) | -15.4% (active) | -14.1% (active) | 13.5% | -13.2% (active) | 1.44% (active) | -47.8% (active) | -2% (active) | -27.8% (active)
6 | Cc1cccc(Cl)c1NC(=O)c1ccc2nc(NC(=O)NCCN(C)C)sc2c1 | 103% | 104% | 92% | 90.1% | 111% | 92.9% | 95.1% | 90.7% | 79.4% | 80.2%
7 | CCn1c(=S)sc2c(Nc3ccc(F)cc3)nc(-c3cccnc3)nc21 | 63.1% | 80.5% | 84.1% | 78.5% | 58.2% | 40.7% | 55.1% | 93.7% | 102% | 93.7%
8 | O=C1Nc2ccc(Br)cc2/C1=N/c1n[nH]c(=S)s1 | 105% | 100% | 96.6% | 86.4% | 104% | 96.3% | 74.6% | 92.4% | 104% | 100%
9 | N#CC1=C(N)Oc2c(sc3c(Br)cccc23)C1c1ccc(F)cc1 (stereo not given) | 37% | 45.6% | 27.4% | 34.4% | 43.1% | 30.7% | 46.6% | 17.8% | 18.4% | 5.38% (active)
10 | COc1ccc2c(O)c(/C=C3\N=Nc4ccccc43)oc2c1C[C@@H]1CCNC[C@H]1F | 96.9% | 64.5% | 67.7% | 50.5% | 84.2% | 61.3% | 64.8% | 57.9% | -16.3% (active) | 68%
11 | N#C/C(=C\c1ccc(Br)cc1)n1nnc2ccc(F)cc21 | 13.8% | 49.9% | -51.2% (active) | -36.4% (active) | -3.76% (active) | -37.9% (active) | -4.59% (active) | -15.6% (active) | -10.2% (active) | -20% (active)
12 | C=CCn1c(SCC(=O)NCc2cc(C)c(O)c(C)c2)nc2ccc(Cl)cc2c1=O | 101% | 111% | 107% | 74.6% | 113% | 98.9% | 112% | 106% | 86.3% | 81.6%
13 | COc1cc(CNS(=O)(=O)c2ccc(C)cc2)ccc1OCc1cn(-c2ccc(F)cc2)nn1 | 104% | 80.3% | 92.2% | 63.9% | 116% | 93.2% | 89.6% | 54.1% | 79.9% | 78.2%
14 | COc1cccc(CNc2ncnc3c2ncn3C2OC(CO)C(O)C2O)c1O (stereo not given) | -6.73% (active) | 24.6% | -3.64% (active) | 7.67% (active) | 6.39% (active) | -14.3% (active) | -2.16% (active) | -0.46% (active) | -17.3% (active) | 0.14% (active)
15 | CN(C)CCCC1(c2ccc(F)cc2)OCc2cc(-c3cncc4ccccc34)ccc21 (stereo not given) | 58.7% | 76.2% | 43.1% | 29.9% | 83.1% | 36.9% | 28.2% | 34.1% | 26.9% | 14.6%
16 | O=C(CSc1nc2ccc([N+](=O)[O-])cc2[nH]1)Nc1cccc(C(F)(F)F)c1 | -5.5% (active) | 23.9% | 9.37% (active) | 8.44% (active) | 25.1% | 16% | 1.15% (active) | -6.75% (active) | 19% | 8.77% (active)
17 | COc1cc(C(=O)n2nc(N3CCN(C)CC3)c3cc(N)ccc32)cc(OC)c1OC | 70.9% | 34.1% | 39.6% | 26.4% | 59.1% | 36.8% | 57.3% | -3.79% (active) | 20.2% | 17.3%
18 | CN1CCN(c2ccc(C(=O)Nc3cccc(C#Cc4cccc5[nH]nc(N)c45)c3)cc2C(F)(F)F)CC1 | 27.7% | 17.1% | 3.37% (active) | -62% (active) | -30.2% (active) | -46.2% (active) | -96.2% (active) | 5.93% (active) | -25.3% (active) | -56.3% (active)
19 | CC12CCC3c4ccccc4CCC3(CO1)C2 (stereo not given) | 109% | 107% | 98.3% | 117% | 110% | 98.4% | 101% | 78.9% | 86.9% | 89.3%
20 | O=C1c2cccc(NCCN=Cc3cc(O)ccc3O)c2C(=O)c2c(NCCN=Cc3cc(O)ccc3O)cccc21 | 20.9% | 3.36% (active) | -24.7% (active) | -18% (active) | -12.1% (active) | 0.31% (active) | -37.1% (active) | -48.6% (active) | -58.7% (active) | -53.1% (active)
21 | O=C(Nn1c2c(sc1=Nc1ccccc1)C(=O)c1ccccc1C2=O)c1cc2ccc1CCc1ccc(cc1)CC2 | 75.2% | 70.4% | 70.2% | 33.6% | 108% | 42.7% | 32.1% | 93.7% | 79.8% | 83.3%
22 | COc1cc2c(c(OC)c1OC)CCC(c1cccc(C(=O)Nc3cccc(Br)c3)c1)O2 (stereo not given) | 76.8% | 50.4% | 55.9% | 54.7% | 78.7% | 84.3% | 57.8% | 28.8% | 69% | 49.4%
23 | COc1ccc(C/C(C)=C(/c2ccc(OCCN3CCCCC3)cc2)c2ccc(OC(=O)NCc3ccccc3)cc2)cc1 | -86.2% (active) | -78.4% (active) | -88% (active) | -92.2% (active) | -90.7% (active) | -100% (active) | -95% (active) | -97.1% (active) | -44.1% (active) | -53.2% (active)
24 | CCNc1cc(-c2cccc(OC(F)(F)F)c2)nc2ccc(N3CCCC3)cc12 | 6.05% (active) | 17.1% | 9.26% (active) | 5.13% (active) | 35.5% | -12.7% (active) | 30.6% | 58.9% | 13.4% | 2.48% (active)
25 | C/C(=C(/c1ccc(Cl)cc1)c1ccc(OCCN2CCCC2)cc1)c1ccc(Cl)cc1 | 93.9% | 90.7% | 85.5% | 65.7% | 94.6% | 104% | 88.5% | 97.9% | 61.7% | 62.9%
26 | O=C(NNC(=O)c1ccc(-n2cc(-c3ccccc3)nn2)cc1)Nc1ccccc1 | 110% | 108% | 97.7% | 92.2% | 109% | 101% | 91.8% | 105% | 102% | 107%
